The record followed here is PubChem BioAssay AID1814 (Broad Institute, 2009).

Molecules are shown by their SMILES. About 22,000 (7.3%) of roughly 300,000 compounds were called active. Roughly 2% stayed inconclusive and do not appear here. Rule as the data show it: active = activity score below about -60%; inconclusive = mostly about -28% to -61%; inactive = positive scores. Many of the other results were omitted from the sample, so actives are more common in it than they were.

This test is described as follows: Activators via SNCA 5'UTR binding, MLPCN (AID 1814). The note with it: alpha-synuclein 5'UTR reporter, activators screen; stronger effect = lower value; tested at 7.5 µM.
In the case of `COc1ccc(Cc2nnc(NC(=O)c3ccc(OC)cc3OC)s2)cc1`, the activity score is -62.4% (active).
Next, `NS(=O)(=O)c1ccc(Nc2nc(-c3ccccc3)cs2)cc1`: -117% (active); `CCC(=O)Nc1ccc(C(=O)Nc2cccc(OC)c2)cc1`: -74.7% (active).
For `Cc1nn(-c2ccccc2)c(C)c1NC(=O)CCl` the value was -101% (active).
Take `Brc1ccc2c(c1)[C@H]1OCC[C@H]1[C@@H](c1cccs1)N2`: the activity score was 72.2% (inactive).
Consider `N#Cc1nc(Cc2ccccc2)oc1NCCc1ccccc1`, for which the activity score was -147% (active).
For `CCOC(=O)c1c(C)[nH]c2c1-c1ccccc1C(=O)C2=O` the value was 99.5% (inactive); for `CCN1CCN(C(C(=O)NC2CCCC2)c2cc3c(cc2[N+](=O)[O-])OCO3)CC1` (centres undefined), -63% (active); for `Cn1c(-c2ccc(C(=O)c3ccccc3)s2)nc2ccccc21`, -73.8% (active).
For `O=C(c1cc(COc2ccc(F)cc2F)on1)N1CCOCC1` the value was -124% (active).
For the compound `COc1ccc(CCn2c(=N)c(C(=O)NCc3ccco3)cc3c(=O)n4cccc(C)c4nc32)cc1`, the activity score is -87.1% (active).
For `Cc1ccc(Oc2nc(-c3ccccn3)nc3ccccc23)cc1` the value was -92.6% (active).
In the case of `S=C(c1ccc(-c2ccccc2)o1)N1CCCCC1`, the activity score is -113% (active).
Turning to `O=C(Nc1ccc(N2CCOCC2)cc1)c1ccc(-c2ccccc2[N+](=O)[O-])o1`, the activity score is -107% (active).
Take `Cn1ccc(NC(=O)Nc2ccc(Cl)cc2)n1`: the activity score is -80.2% (active).
For `COc1ccc(C2CC(c3cccs3)=NN2c2ccccc2)cc1` (centres undefined) the value was -69% (active); for `COc1ccc(-c2csc(Nc3ccc(O)cc3)n2)cc1`, -170% (active).
Next, `COc1ccc(OC)c(/C(C)=N\NC(=O)c2cc3cc(Cl)ccc3n2C)c1`: -215% (active).
Regarding `CC(=O)Oc1ccccc1C(=O)Nc1ncc([N+](=O)[O-])s1`, the activity score is -68.7% (active).
As for `Cc1ccc(C(=O)Nc2ccc3c(c2)OCO3)cc1S(=O)(=O)N1CCCCC1`, the activity score was -66.6% (active).
Next, `CCCCCCOC(=O)NCC(O)c1ccccc1` (centres undefined): -126% (active).
As for `Cc1ccc(Oc2cnn(-c3ccccc3)c(=O)c2Br)cc1`, the activity score is -78.5% (active).
For `Cc1cccc(C(=O)NC(=S)N(C)C2CCCCC2)c1` the value was -74.3% (active); for `COc1cc(/C=N/n2c(C)n[nH]c2=S)ccc1OCc1ccccc1`, -106% (active).
For `O=C1c2ccccc2NC(c2ccccc2O)N1NS(=O)(=O)c1ccccc1` (centres undefined) the value was -64.1% (active); for `O=c1oc2cc(O)ccc2cc1-c1ccc(F)cc1`, -115% (active).
For `CCOc1ccc(OCc2cccc(C(=O)N(CC)CC)c2)cc1` the value was 50.8% (inactive); for `O=C(c1cc(COc2c(F)cccc2F)on1)N1CCSCC1`, -165% (active); for `Cc1ccc(N=C2NC(=O)c3cccc([N+](=O)[O-])c32)cc1`, -141% (active).
For `Cc1ccc(OC(=O)c2c(C)nn(-c3ccccc3)c2C)cc1`, the activity score was -131% (active).
Next, `Cc1c(C(=O)NCC2CCCO2)sc2nc(-c3ccccc3)cn12` (centres undefined): -102% (active).
Next, `O=C(CCSc1ccccc1)N1CCN(c2ccccc2F)CC1`: -115% (active).
With `C1=C(CCNc2ncnc3c2cnn3-c2ccccc2)CCCC1`, the activity score was -141% (active).
Next, `COc1ccc(C2=NN(C(=O)c3ccccc3C(=O)O)C(c3ccccc3O)C2)cc1` (centres undefined): -171% (active).
For the compound `CCCc1cc(C(=O)Nc2ccc(C(=O)OC)cc2)cs1`, the activity score was -74% (active).
For `COc1cc(OC)cc(C(=O)NCC(=O)OCc2csc(-c3ccccc3)n2)c1`, the activity score was -73.7% (active).
Take `COc1ccc(NC(=O)ON=C2c3ccccc3-c3ccccc32)cc1`: the activity score is -102% (active).
Consider `O=C(Nc1ccc(Cl)cn1)Nc1cccs1`, for which the activity score is -78.6% (active).
Turning to `CCn1c(SCC(=O)Nc2cccc(F)c2)nnc1-c1cc2cc(Br)ccc2o1`, the activity score was -71.9% (active).
For `O=C(N/N=C/c1ccc(OCc2ccccc2)cc1)c1ccc(O)cc1` the value was -70.7% (active); for `Cc1nn(-c2ccc([N+](=O)[O-])cc2)c(N)c1-c1ccccc1`, -143% (active); for `COc1ccc(-n2nnnc2-c2nc3ccccc3s2)cc1`, -77.3% (active).
Next, `CCCC(=O)N1c2ccc(-c3csc(N)n3)cc2CC1C` (centres undefined): -192% (active); `O=C(/C=C/Sc1ncn[nH]1)c1ccc(Cl)cc1`: -73.9% (active).
Regarding `COc1ccc2c(Cl)c(C(=O)NCc3ccco3)sc2c1`, the activity score was -164% (active).
For `COC(=O)c1c(NC(=O)c2cccs2)sc2c1CCCC2` the value was -128% (active).
Next, `O=C(c1noc2c1CCCC2)N1CCc2ccccc2C1`: -165% (active); `O=C(COc1ccccc1)Nc1nonc1NC(=O)COc1ccccc1`: -62.2% (active); `CCC(=O)NC(=Nc1nc2ccccc2s1)NC(=O)CC`: -101% (active).
As to `CCOc1ccc(N/C=C/C(=O)c2cc(OC)c(OC)c(OC)c2)cc1`, the activity score is -117% (active).
Next, `OC(c1nnc(-c2ccccc2)o1)c1cccs1` (centres undefined): -90.8% (active); `O=C(NC1CC1)c1ccc(-c2ccccc2)cc1`: -142% (active).
`CCC(C)c1ccc(NC(=S)NCc2ccccn2)cc1` (centres undefined): the activity score was -123% (active).
Consider `O=C(COc1ccc2oc3c(c2c1)CCCC3)Nc1ccccn1`, for which the activity score is -131% (active).
For `CC(=O)c1sc(N/N=C/c2ccc(C(C)C)cc2)nc1C` the value was -149% (active).
For `C=CCOc1ccc(/C=C2\SC(=S)N(CCC(=O)O)C2=O)cc1` the value was 80% (inactive); for `O=c1cc(-c2ccccc2)[nH]c2cc(F)ccc12`, 93.3% (inactive); for `Cc1ccc(NC(=O)OCc2cncs2)cc1`, -112% (active).
As to `CN(C(=O)CSc1nncc2ccccc12)C1CCCCC1`, the activity score is -107% (active).
As to `O=C(NCc1ccco1)c1sc2cccc(F)c2c1Cl`, the activity score is -99.4% (active).
Next, `O=C(Nc1ccccc1F)c1ccc2c(c1)OCO2`: -199% (active); `CSCCC(NC(=O)c1ccco1)C(=O)Nc1cc(C)ccn1` (centres undefined): -130% (active).
Regarding `CC(C)(C)C1CCc2c(sc3nc(SCC(N)=O)nc(N)c23)C1` (centres undefined), the activity score is -196% (active).
Next, `O=[N+]([O-])c1cccc(Nc2c3ccccc3nc3ccccc23)c1`: -124% (active); `O=C(CSc1nnnn1C1CCCC1)N1CCCCC1`: -88% (active); `CCc1ccc2nc3sc(C(=O)Nc4nnc(CC)s4)c(N)c3cc2c1`: -71.1% (active).
For the compound `O=[N+]([O-])/C=C/c1ccc2c(ccn2Cc2ccccc2)c1`, the activity score was 84.5% (inactive).
`CCN(CC)S(=O)(=O)c1cc(C(=O)Nc2ccccn2)ccc1C`: the activity score was -79.9% (active).
Turning to `COc1ccc(-c2cn3ccc(C)cc3n2)cc1`, the activity score was 92.2% (inactive).
`CN(C)c1ccnc2sc(C(=O)c3ccccc3)c(N)c12`: the activity score is -138% (active).
For `Cc1cccn2c(=O)c(C=O)c(Nc3ccc(S(N)(=O)=O)cc3)nc12` the value was -500% (active); for `CCOc1cc(N2CCOCC2)c(OCC)cc1NC(=O)COc1cccc2cccnc12`, 88.8% (inactive).
With `COc1ccccc1C1C2=C(COC2=O)Nc2cc3c(cc21)OCO3` (centres undefined), the activity score was 98.1% (inactive).
As for `CCc1ccc(NC(=O)N2CCc3ccccc3C2)cc1`, the activity score is -68.2% (active).
With `Cc1ccc(-n2nc3ccc(NC(=O)/C=C/c4ccco4)cc3n2)cc1C`, the activity score is -154% (active).
Next, `Cc1csc(NC(=S)Nc2cccc(Cl)c2)n1`: -193% (active); `CCN(CC)c1ccc(C(=O)OCC(=O)c2ccco2)cc1`: -179% (active).
Next, `CC1CN/C(=C\C(=O)c2ccc(Br)cc2)C(=O)N1` (centres undefined): 62% (inactive).
For `Cn1ccnc1-c1nnn(-c2ccc(F)cc2)n1` the value was -89.8% (active); for `CNS(=O)(=O)c1ccc(NC(=O)Nc2ccc3c(c2)OCO3)cc1`, -63.6% (active); for `Cc1ccc(N2C(=O)S/C(=C/c3cn(C)c4ccccc34)C2=O)cc1`, -177% (active).
Take `Cc1ccccc1-c1n[nH]c(=S)n1/N=C/c1ccc(-c2ccccc2Br)o1`: the activity score was 57.9% (inactive).
For `C/C(=C\c1ccco1)CN1CCC(N2CCC(C(=O)N3CCOCC3)CC2)CC1` the value was -135% (active); for `CCOC(=O)c1sc(=NC(=O)/C=C/c2cccs2)n(C)c1C`, -201% (active).
For `COc1ccc(Nc2cc(=O)oc3ccccc23)cc1`, the activity score is -97.7% (active).
Next, `COc1ccc2c(c1)CCc1cn3ncc(C#N)c3nc1-2`: 68.1% (inactive); `Cc1cccc(CSc2ccc(-c3cccs3)nn2)c1`: -110% (active).
Next, `C/C(=C\C(=O)c1cccnc1)Nc1ccc(C)c(C)c1`: -88.7% (active); `O=C(CN1CCCCCC1)Nc1c(Cl)cc(Cl)cc1Cl`: -86.3% (active).
With `CSc1ccc(/C=N/NC(=O)c2cccc(Cl)c2)cc1`, the activity score was -142% (active).
For `COC(=O)c1ccc(NC(=O)Nc2ccc(C)cc2)cc1`, the activity score is -81.9% (active).
Take `CCOc1ccc(N2C(=O)CC(N(O)c3ccccc3)C2=O)cc1` (centres undefined): the activity score is -65% (active).
With `S=c1nc(C23CC4CC(CC(C4)C2)C3)nc2sccn12`, the activity score is -162% (active).
For `CCOC(OCC)c1ccc(/C=C\c2nccc(N)n2)cc1` the value was -117% (active); for `O=C(NCCc1ccccc1)Oc1ccc(Cl)cc1`, -107% (active).
Next, `COc1ccc(CC(=O)N/N=C(\C)c2ccccn2)cc1`: 77.7% (inactive); `COc1ccc2occ(C(=O)c3ccc(N=C(C)N(C)C)cc3)c2c1`: -75.8% (active); `CCOC(=O)/C(C#N)=C/c1ccc(OCC(=O)Nc2ccccc2)c(OC)c1`: -119% (active).
Next, `COc1ccc(-c2csc(NC(=O)COC(=O)c3ccc(Br)o3)n2)cc1`: -106% (active); `COc1cccc(NC(C)=[N+](C)CCNS(=O)(=O)c2ccc(Cl)cc2)c1`: -156% (active).
As for `COc1ccccc1Nc1ncc(C(C)=O)c(C)n1`, the activity score was -80.4% (active).
For the compound `COc1ccc(-c2csc(NC(=O)COC(=O)Cc3ccc(Cl)cc3Cl)n2)cc1`, the activity score was -99.4% (active).
For `CC1CCCCC1NC(=O)/C(C#N)=C/C=C/c1ccccc1[N+](=O)[O-]` (centres undefined) the value was -239% (active); for `Cc1ccc(-c2csc(-c3cc(C)on3)n2)cc1`, -149% (active); for `COc1ccccc1N1CCN(C(=O)c2cc(=O)c3cc(C)cc(C)c3o2)CC1`, 78.3% (inactive).
As for `CCOc1ccc(NC(=O)Nc2cc(C)ccc2OC)cc1`, the activity score was -78.4% (active).
`CC(C)CNC(=S)NC(=O)c1ccc(Cl)cc1`: the activity score was -111% (active).
Consider `Nn1c(SCc2ccccc2)nnc1C1CCCCC1`, for which the activity score was -110% (active).
On to `COc1cc(N=Cc2c(O)[nH]c3ccccc23)cc(OC)c1OC`, for which the activity score was 81% (inactive).
Take `CCOc1ccc(NS(=O)(=O)c2ccc(C)c(C(N)=O)c2)cc1`: the activity score was -72.9% (active).
Turning to `CC(=O)c1ccc(NC(=O)c2sc3nc4n(c(=O)c3c2C)CCCCC4)cc1`, the activity score is -89.5% (active).
For `S=C(Nc1ccc2c(c1)OCO2)N1CCCC1` the value was -93.7% (active).
For `O=C(NCCCn1ccnc1)c1cc(-c2ccccc2)on1`, the activity score was -632% (active).
For `COC(=O)c1sccc1NC(=S)Nc1ccc(C)cc1` the value was -77.8% (active); for `O=C(N/N=C/C=C/c1ccco1)c1cccs1`, -86.4% (active).
For `Cc1c(Cl)cccc1NC(=O)Nc1ccc(C(=O)N2CCCC2)cc1`, the activity score was -77.6% (active).
Turning to `O=C(NCCOc1cccnc1)c1ccc(OC2CCN(Cc3ccccn3)CC2)cc1`, the activity score is 95.3% (inactive).
Turning to `O=[N+]([O-])c1ccc(N/N=C/c2ccccc2)cc1`, the activity score was -210% (active).
Next, `O=C(Cn1cc(C(=O)c2cccs2)c2ccccc21)NCc1cccs1`: -69.5% (active).
